# Measurements reported in publication PMC11062922 (Nature Chemical Biology, 2023).
# Columns and labels:
# PRKCA = system: PRKCA; design: species or system human, MV4-11 + K-562 + COLO205 + SK-N-BE2 + OVCAR-8; settings: compound concentrations:0.3nM, 1nM, 3nM, 10nM, 30nM, 100nM, 300nM, 1000nM,R2:0.94698851760637903,slope:2.0520697350296202,EC50 Standard Error, by the legend:Standard error of the EC50 estimation as provided by the drc package.
# CIT = system: CIT; design: species or system human, MV4-11 + K-562 + COLO205 + SK-N-BE2 + OVCAR-8; settings: compound concentrations:0.3nM, 1nM, 3nM, 10nM, 30nM, 100nM, 300nM, 1000nM,R2:0.97918771846363795,slope:1.88206182244377,EC50 Standard Error, by the legend:Standard error of the EC50 estimation as provided by the drc package.
# MOB1A = system: MOB1A; design: species or system human, MV4-11 + K-562 + COLO205 + SK-N-BE2 + OVCAR-8; settings: compound concentrations:0.3nM, 1nM, 3nM, 10nM, 30nM, 100nM, 300nM, 1000nM,R2:0.920591021551731,slope:1.01230388230399,EC50 Standard Error, by the legend:Standard error of the EC50 estimation as provided by the drc package.
# PKN2 = system: PKN2; design: species or system human, MV4-11 + K-562 + COLO205 + SK-N-BE2 + OVCAR-8; settings: compound concentrations:0.3nM, 1nM, 3nM, 10nM, 30nM, 100nM, 300nM, 1000nM,R2:0.99284498309618197,slope:1.0925759067996901,EC50 Standard Error, by the legend:Standard error of the EC50 estimation as provided by the drc package.
# PRKACA = system: PRKACA; design: species or system human, MV4-11 + K-562 + COLO205 + SK-N-BE2 + OVCAR-8; settings: compound concentrations:0.3nM, 1nM, 3nM, 10nM, 30nM, 100nM, 300nM, 1000nM,R2:0.96854382612038603,slope:0.55494475064464099,EC50 Standard Error, by the legend:Standard error of the EC50 estimation as provided by the drc package.
# PRKACB = system: PRKACB; design: species or system human, MV4-11 + K-562 + COLO205 + SK-N-BE2 + OVCAR-8; settings: compound concentrations:0.3nM, 1nM, 3nM, 10nM, 30nM, 100nM, 300nM, 1000nM,R2:0.87991730549407599,slope:0.899687988537484,EC50 Standard Error, by the legend:Standard error of the EC50 estimation as provided by the drc package.
# PRKCB = system: PRKCB; design: species or system human, MV4-11 + K-562 + COLO205 + SK-N-BE2 + OVCAR-8; settings: compound concentrations:0.3nM, 1nM, 3nM, 10nM, 30nM, 100nM, 300nM, 1000nM,R2:0.978843793099339,slope:1.0046603573044399,EC50 Standard Error, by the legend:Standard error of the EC50 estimation as provided by the drc package.
# PRKCD = system: PRKCD; design: species or system human, MV4-11 + K-562 + COLO205 + SK-N-BE2 + OVCAR-8; settings: compound concentrations:0.3nM, 1nM, 3nM, 10nM, 30nM, 100nM, 300nM, 1000nM,R2:0.97536342523711195,slope:1.1087330186118201,EC50 Standard Error, by the legend:Standard error of the EC50 estimation as provided by the drc package.
# PRKCQ = system: PRKCQ; design: species or system human, MV4-11 + K-562 + COLO205 + SK-N-BE2 + OVCAR-8; settings: compound concentrations:0.3nM, 1nM, 3nM, 10nM, 30nM, 100nM, 300nM, 1000nM,R2:0.97430848163672201,slope:0.92336588926382501,EC50 Standard Error, by the legend:Standard error of the EC50 estimation as provided by the drc package.
# CSNK1D = system: CSNK1D; design: species or system human, MV4-11 + K-562 + COLO205 + SK-N-BE2 + OVCAR-8; settings: compound concentrations:0.3nM, 1nM, 3nM, 10nM, 30nM, 100nM, 300nM, 1000nM,R2:0.90408083948088502,slope:1.4813297755061099,EC50 Standard Error, by the legend:Standard error of the EC50 estimation as provided by the drc package.
# CSNK1E = system: CSNK1E; design: species or system human, MV4-11 + K-562 + COLO205 + SK-N-BE2 + OVCAR-8; settings: compound concentrations:0.3nM, 1nM, 3nM, 10nM, 30nM, 100nM, 300nM, 1000nM,R2:0.89444069129231096,slope:0.86279178326481998,EC50 Standard Error, by the legend:Standard error of the EC50 estimation as provided by the drc package.
# MAPK14 = system: MAPK14; design: species or system human, MV4-11 + K-562 + COLO205 + SK-N-BE2 + OVCAR-8; settings: compound concentrations:0.3nM, 1nM, 3nM, 10nM, 30nM, 100nM, 300nM, 1000nM,R2:0.95433345689641902,slope:0.62517275376181303,EC50 Standard Error, by the legend:Standard error of the EC50 estimation as provided by the drc package.
# MAPKAPK2 = system: MAPKAPK2; design: species or system human, MV4-11 + K-562 + COLO205 + SK-N-BE2 + OVCAR-8; settings: compound concentrations:0.3nM, 1nM, 3nM, 10nM, 30nM, 100nM, 300nM, 1000nM,R2:0.91890870064253904,slope:1.05096662120135,EC50 Standard Error, by the legend:Standard error of the EC50 estimation as provided by the drc package.
# RIPK2 = system: RIPK2; design: species or system human, MV4-11 + K-562 + COLO205 + SK-N-BE2 + OVCAR-8; settings: compound concentrations:0.3nM, 1nM, 3nM, 10nM, 30nM, 100nM, 300nM, 1000nM,R2:0.98843771673654501,slope:0.97698272947785902,EC50 Standard Error, by the legend:Standard error of the EC50 estimation as provided by the drc package.
# RIPK3 = system: RIPK3; design: species or system human, MV4-11 + K-562 + COLO205 + SK-N-BE2 + OVCAR-8; settings: compound concentrations:0.3nM, 1nM, 3nM, 10nM, 30nM, 100nM, 300nM, 1000nM,R2:0.88646274803772895,slope:5.0878054739021197,EC50 Standard Error, by the legend:Standard error of the EC50 estimation as provided by the drc package.
# PRKACG = system: PRKACG; design: species or system human, MV4-11 + K-562 + COLO205 + SK-N-BE2 + OVCAR-8; settings: compound concentrations:0.3nM, 1nM, 3nM, 10nM, 30nM, 100nM, 300nM, 1000nM,R2:0.71933853436235096,slope:7.8735043887932097,EC50 Standard Error, by the legend:Standard error of the EC50 estimation as provided by the drc package.
# STK26 = settings: compound concentrations:3nM, 10nM, 30nM, 100nM, 300nM, 1000nM, 3000nM, 30000nM,R2:0.89438319987914305,slope:6.7801376871061398,EC50 Standard Error, by the legend:Standard error of the EC50 estimation as provided by the drc package.
# STK3 = settings: compound concentrations:3nM, 10nM, 30nM, 100nM, 300nM, 1000nM, 3000nM, 30000nM,R2:0.98274097972393204,slope:1.3616846231778099,EC50 Standard Error, by the legend:Standard error of the EC50 estimation as provided by the drc package.
# STK4 = settings: compound concentrations:3nM, 10nM, 30nM, 100nM, 300nM, 1000nM, 3000nM, 30000nM,R2:0.95767016983562303,slope:1.48085900140722,EC50 Standard Error, by the legend:Standard error of the EC50 estimation as provided by the drc package.
# TGFBR2 = settings: compound concentrations:3nM, 10nM, 30nM, 100nM, 300nM, 1000nM, 3000nM, 30000nM,R2:0.91957544903751998,slope:0.85257672285703501,EC50 Standard Error, by the legend:Standard error of the EC50 estimation as provided by the drc package.
molecule,measurement,setting,value
Cc1cccc(Nc2nc(N[C@H]3CCCC[C@H]3N)ncc2C(N)=O)c1.Cl [GSK986310C],EC50,PRKCA,446 nM
same,Kd,PRKCA; read-out: apparent Kd,272 nM
CCn1c(-c2nonc2N)nc2c(C#CC(C)(C)O)nc(OCCN)cc21.CCn1c(-c2nonc2N)nc2c(C#CC(C)(C)O)nc(OCCN)cc21.Cl.Cl [GSK902056A],EC50,CIT,279 nM
same,Kd,CIT; read-out: apparent Kd,279 nM
same,EC50,MOB1A,223 nM
same,Kd,MOB1A; read-out: apparent Kd,223 nM
same,EC50,PKN2,401 nM
same,Kd,PKN2; read-out: apparent Kd,401 nM
same,EC50,PRKACA,230 nM
same,Kd,PRKACA; read-out: apparent Kd,212 nM
same,EC50,PRKACB,145 nM
same,Kd,PRKACB; read-out: apparent Kd,145 nM
same,EC50,PRKCB,410 nM
same,Kd,PRKCB; read-out: apparent Kd,401 nM
same,EC50,PRKCD,124 nM
same,Kd,PRKCD; read-out: apparent Kd,124 nM
same,EC50,PRKCQ,58.7 nM
same,Kd,PRKCQ; read-out: apparent Kd,58.7 nM
Cl.NCc1ccc(-c2nc(-c3ccc(Cl)c(O)c3)c(-c3ccncc3)[nH]2)cc1 [SB-476429-A],EC50,CSNK1D,300 nM
same,Kd,CSNK1D; read-out: apparent Kd,300 nM
same,EC50,CSNK1E,642 nM
same,Kd,CSNK1E; read-out: apparent Kd,642 nM
same,EC50,MAPK14,174 nM
same,Kd,MAPK14; read-out: apparent Kd,174 nM
same,EC50,MAPKAPK2,174 nM
same,Kd,MAPKAPK2; read-out: apparent Kd,174 nM
same,EC50,RIPK2,55.9 nM
same,Kd,RIPK2; read-out: apparent Kd,28.8 nM
same,EC50,RIPK3,296 nM
same,Kd,RIPK3; read-out: apparent Kd,289 nM
CCn1c(-c2nonc2N)nc2c(C#CC(C)(C)O)nc(OCCNC)cc21.Cl [GSK949675A],EC50,PRKACG,303 nM
same,Kd,PRKACG; read-out: apparent Kd,262 nM
TAK659,EC50,STK26,363 nM
same,Kd,STK26; read-out: apparent Kd,275 nM
same,EC50,STK3,742 nM
same,Kd,STK3; read-out: apparent Kd,683 nM
same,EC50,STK4,628 nM
same,Kd,STK4; read-out: apparent Kd,567 nM
same,EC50,TGFBR2,3720 nM
same,Kd,TGFBR2; read-out: apparent Kd,2960 nM
